HP1b chromo inh: HTS for Inhibitors of HP1-beta Chromodomain Interactions with Methylated Histone Tails; Chromobox protein homolog 1 (Homo sapiens), P83916; AlphaScreen HP1-beta / biotin-H3K9me3 peptide binding; Potency, µM (doses to about 114 µM), inactives show at the highest dose activity change, negative = inhibition, actives largely listed as inhibitors; 390,000 tested, 0.56% active; also: nearly all actives have a fitted effect of over 70% in size
Target sequence (P83916 whole entry, looked up): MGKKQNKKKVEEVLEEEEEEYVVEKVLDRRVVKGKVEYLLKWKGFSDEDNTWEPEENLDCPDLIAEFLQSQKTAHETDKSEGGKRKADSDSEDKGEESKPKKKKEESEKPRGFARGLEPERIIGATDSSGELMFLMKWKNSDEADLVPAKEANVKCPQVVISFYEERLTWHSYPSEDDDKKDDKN
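Compound inhibition of the preformed complex between 50 nM HP1-beta and 50 nM biotinylated H3K9me3 peptide was read by AlphaScreen. Buffer was PBS pH 7.4 with 0.01% Tween-20. Incubations ran 30 min at room temperature, with 10 ug/mL donor/acceptor beads.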
BAZ2B block: qHTS Assay for Inhibitors of BAZ2B; 360,000 tested, 4.4% active; Bromodomain adjacent to zinc finger domain protein 2B (Homo sapiens), Q9UIF8; Potency, µM (highest dose often 114 µM), for inactives: top-dose activity change, negative = inhibition, hits mostly inhibitors; AlphaScreen BAZ2B-H3K14Ac peptide displacement; also: % is scaled to controls: 0 for no effect and ±100 for the full control effect; nearly all actives have a fitted effect of over 60% in size
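Protein-peptide AlphaScreen: BAZ2B 50 nM, b-H3K14Ac 50 nM, 1x PBS pH 7.4 + 0.01% Tween-20. Preincubation 30 min RT; cpd 30 min RT (top 110 uM); beads 20 min RT, light-protected.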
Sfp inh: qHTS Assay for Inhibitors of Bacillus subtilis Sfp phosphopantetheinyl transferase (PPTase); Biochemical Sfp PPTase activity, qHTS; Potency, µM, without a hit: largest response in the series, negative = inhibition, hits mostly inhibitors; 310,000 tested, 3.5% active; 4'-phosphopantetheinyl transferase ffp (Bacillus subtilis), Q9F4F7; AID 1490, 2009;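 also: the enzyme is Sfp with the accession as filed and its product quenches rhodamine fluorescence; 0% = enzyme reaction without inhibitor and -100% = no enzyme wells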
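Reaction rates are the 30-min fluorescence difference (ex 525, em 598 nm) in wells containing 15 nM Sfp, 5 uM rhodamine-CoA and 12.5 uM BHQ-2-YbbR at pH 7.6 with 10 mM MgCl2.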
JMJD2A Tudor inh: qHTS Assay for Inhibitors of JMJD2A-Tudor Domain | 390,000 tested, 4.4% active | Lysine-specific demethylase 4A (Homo sapiens), O75164 | AID 504339, 2011 | Potency, µM (top dose mostly 114 µM), for the others: at the top dose activity change, negative = inhibition, actives largely listed as inhibitors | AlphaScreen JMJD2A-Tudor / H3K4me3 peptide binding; also: % is scaled to controls: 0 for no effect and ±100 for the full control effect; nearly all actives have a fitted effect of over 50% in size
G9a block: qHTS Assay for Inhibitors of Histone Lysine Methyltransferase G9a; G9a H3K9 monomethylation, AlphaScreen, 2 h; Potency, µM (doses to about 102 µM), for the others: top-dose activity, negative = inhibition, actives largely listed as inhibitors; 350,000 tested, 8.8% active; AID 504332, 2011; also: % is scaled to controls: 0 for no effect and ±100 for the full control effect; nearly all actives have a fitted effect of over 75% in size
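Compounds were preincubated with 20 nM G9a for 15 min, after which biotinylated H3K9 peptide (500 nM) and SAM (20 uM) started a 2 h room-temperature reaction. Monomethylated product was quantified by antibody-based AlphaScreen chemiluminescence.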
PLK1 PBD block: qHTS for Inhibitors of PLK1-PDB (polo-like kinase 1 - polo-box domain): Primary Screen; Serine/threonine-protein kinase PLK1 (Homo sapiens), P53350; Plk1 PBD binding of FITC phosphopeptide, fluorescence polarization; Potency, µM, inactives show max response, negative = inhibition, actives largely listed as inhibitors; 360,000 tested, 2.8% active; AID 720504, 2013; also: series mostly up to about 57 µM; % is scaled to controls: 0 for no effect and ±100 for the full control effect; nearly all actives have a fitted effect of over 65% in size
Target sequence (P53350 whole entry, looked up, the tested form may be a part): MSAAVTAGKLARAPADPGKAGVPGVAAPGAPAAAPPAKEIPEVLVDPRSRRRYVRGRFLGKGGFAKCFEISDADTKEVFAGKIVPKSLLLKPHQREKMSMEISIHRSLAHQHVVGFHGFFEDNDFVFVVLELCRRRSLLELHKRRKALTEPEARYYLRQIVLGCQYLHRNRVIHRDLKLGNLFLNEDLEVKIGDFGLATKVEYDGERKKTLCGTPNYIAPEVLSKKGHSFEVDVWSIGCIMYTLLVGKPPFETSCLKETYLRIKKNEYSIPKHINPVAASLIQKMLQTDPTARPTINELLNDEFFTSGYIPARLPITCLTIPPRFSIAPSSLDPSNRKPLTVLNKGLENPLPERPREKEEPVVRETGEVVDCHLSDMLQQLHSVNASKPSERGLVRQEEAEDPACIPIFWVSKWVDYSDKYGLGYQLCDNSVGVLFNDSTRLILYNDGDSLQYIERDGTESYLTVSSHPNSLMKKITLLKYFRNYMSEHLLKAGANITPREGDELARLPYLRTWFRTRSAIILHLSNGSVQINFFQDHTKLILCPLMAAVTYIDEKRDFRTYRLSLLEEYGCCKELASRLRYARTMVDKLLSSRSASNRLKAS
Starred values were filed as active, the others as inactive; u = inconclusive; x = no result shown; [ ] = remark or other dose. Sampled rows, rich in hits. Any-hit rate of the full collection: about 12%. Calls follow the shape of the dose curve; as a rule, active = well fitted curve in the direction sought with a large enough effect; inconclusive = small, poorly fitted or top-dose-only effect, or another doubt; inactive = no such curve, though single readings can be large; an effect the other way counts as inactive or inconclusive. Potency is read from the fitted curve at half-maximal effect.

SMILES | HP1b chromo inh | BAZ2B block | Sfp inh | JMJD2A Tudor inh | G9a block | PLK1 PBD block
Cc1nnc(SCC(=O)NC(=O)NCc2ccco2)s1 | 30.8% | -38.1% | 16.2% | -15.0% | -21.8% | -5.5%
Cc1ccc(S(=O)(=O)/N=C2\C=C(Nc3cccc(C(=O)O)c3)C(=O)c3ccccc32)c(C)c1 | u | 8.91µM* | -19.0% | 28.2µM* | 2.82µM* | 26.7µM*
CC1(C)CC(N2CCOCC2)=CC(=[N+]2CCOCC2)C1 | u | -14.6% | -9.5% | u | 39.8µM* | -15.0%
O=C(O)c1cccc(S(=O)(=O)Nc2ccccc2-c2ccccc2)c1 | 41.7% | -21.3% | 17.9% | -2.2% | u | 2.3%
Cn1/c(=N/N=C/c2ccccn2)sc2ccccc21 | u | u | -25.0% | 89.1µM* | u | -28.3%
COc1ccc(CN(C)C(=O)c2ccccc2Sc2ccccc2C#N)c(OC)c1 | 24.8% | -11.4% | 15.4% | -6.8% | 61.1% | -8.7%
Cc1ccc(C(=O)CSc2cc(C)nc(SCC(=O)c3ccccc3)n2)cc1 | 55.7% | -4.0% | 6.4% | 21.9% | 33.4%[12.7 µM] | -1.8%
O=C(CN1C(=O)CSC1=O)Nc1ccc(N2CCOCC2)cc1 | 20.0% | 7.2% | -11.6% | -0.3% | 15.8µM* | -7.5%
O=C(COc1ccccc1)NNC(=O)COc1ccc([N+](=O)[O-])cc1 | 20.5% | -16.8% | 16.4% | -12.1% | u | -14.8%
O=C1CCCN2N=C(SCC(=O)Nc3ccccc3C(F)(F)F)SC2=N1 | u | 56.2µM* | -3.4% | u | 19.2% | 0.7%
CCOC(=O)Cc1csc(NC(=O)Cc2ccc(Cl)cc2)n1 | -0.7% | -1.3% | 6.7% | -5.4% | 27.5% | -11.0%
S=c1[nH]ncn1/N=C/c1ccco1 | x | x | x | x | x | -7.0%
COc1ccc(Nc2c(-c3ccc(Cl)cc3)nc3cnccn23)cc1OC | -36.7% | 44.7µM* | x | 56.2µM* | 12.6µM* | x
Cc1cc(F)ccc1NC(=O)C1CSC2(C)CCC(=O)N12 (stereo not drawn) | 34.9% | 11.9% | x | -9.7% | -2.1% | -8.1%
O=C(c1ccccc1[N+](=O)[O-])n1cnc2ccccc21 | 0.0% | u | 10.1% | -25.8% | u | -4.6%
CCOc1ccc(/C=N/n2c(-c3ccccc3)n[nH]c2=S)cc1 | 23.0% | -29.5% | -8.9% | 79.4µM* | 0.501µM* | -0.1%
O=C(O)c1ccc(N/N=C/c2ccc(-c3cccc(Cl)c3)o2)cc1 | 16.4% | u | -22.2% | -24.3%[11.4 µM] | u | u
CCc1nc2cccnc2n1-c1ccc(CC(=O)NC(C)CC)cc1 (stereo not drawn) | 53.9% | 3.1% | 12.0% | 3.2% | -22.6% | -0.1%
CCOC(=O)Cc1csc(NC(=O)CCCc2ccccc2)n1 | 31.4% | -38.2% | u | -27.1% | 50.1µM* | 0.0%
CCN(Cc1cccs1)C(=O)CN1CCN(S(=O)(=O)c2ccc3c(c2)OCCCO3)CC1 | 24.2% | 8.9% | x | -5.5% | 44.7µM* | 0.4%
COc1cc(C)ccc1OCCOCCN(C)Cc1ccccc1 | u | u | -17.2% | 3.16µM* | u | -12.9%
N[C@H](C(=O)O)[C@H]1C[C@@H]1C(=O)O | x | x | -0.6% | x | 30.8%[12.7 µM] | x
C=CCc1ccccc1OCC(O)CN1CCN(C(=O)OCC)CC1 (stereo not drawn) | 19.5% | 20.6% | -12.6% | -11.5% | 29.1%[2.33 µM] | -10.4%
COc1ccc2nc(SCC(=O)C(C)(C)C)[nH]c2c1 | 19.0% | -10.9% | 39.8µM* | -15.3% | 56.2µM* | 0.4%
CCCCc1oc2ccccc2c1C(=O)c1cc(I)c(N(CC)CCOCC)c(I)c1 | -6.1% | x | x | 56.2µM* | x | x
SMILES | HP1b chromo inh | BAZ2B block | Sfp inh | JMJD2A Tudor inh | G9a block | PLK1 PBD block
C=CCNC(=O)/C(C#N)=C/c1c(N2CCN(c3ccc(OC)cc3)CC2)nc2c(C)cccn2c1=O | u | u | 11.8% | 25.1µM* | 12.8%[2.33 µM] | u
Cc1ccc(OCCSc2nc3ccccc3n2CC(=O)O)cc1 | 8.2% | 5.8% | 12.4% | -32.4% | x | -15.1%
CCOC(=O)c1cnc2ccc(OCC)cc2c1NCc1ccccc1OC | 156.0% | 48.8% | 56.2µM* | 45.9% | 27.1%[59 µM] | 9.1%
CC1c2ccccc2SC(CCCN(C)C)c2ccccc21 (stereo not drawn) | 9.5% | 1.5% | 44.7µM* | -10.0% | 56.2µM* | 4.3%
O=C(Nc1cc(C(=O)N2CCCC2)ccc1N1CCCC1)c1ccccc1F | 21.7% | -25.9% | 21.5% | -16.7% | u | -4.0%
CCOc1cccc(C2C=C(c3ccc4c(c3)OCO4)NC(c3ccc(Cl)cc3)N2)c1O (stereo not drawn) | -9.1%[57 µM] | x | x | -9.2%[57.1 µM] | x | x
CC#CCN1c2ccccc2[C@]23C[C@@H](C(=O)OC)N(S(=O)(=O)c4ccc(Br)cc4)C2=NC(C(=O)OC)=C(C(=O)OC)[C@H]13 | x | x | 8.5% | x | x | x
CC1CCN(S(=O)(=O)c2ccc(C(=O)Nc3nnc(C4=COCCO4)o3)cc2)CC1 | 48.2% | u | -6.3% | -6.7% | u | -4.1%
Cc1cccc(N(C)S(=O)(=O)c2c(C(=O)N3CCCCCC3)c(C)n(C)c2C)c1 | 7.1% | -14.7% | x | -31.7% | 14.4%[59 µM] | x
O=S1(=O)C[C@H](N2CCC[C@@H]2CO)[C@@H](COCc2ccccc2)N1 | x | x | x | x | x | -3.8%
Fc1ccc(C(c2nnnn2C2CCCC2)N(Cc2ccco2)CC2CCCO2)cc1 (stereo not drawn) | -14.7% | -3.3% | -3.0% | -1.5%[11.4 µM] | 1.2%[59 µM] | -17.7%
CC(=O)N(C)c1ccc(N=Cc2c(O)ccc3ccccc23)cc1 | 16.5% | -28.9% | 0.7% | u | 3.98µM* | -13.0%
CC(C)c1ccccc1NCC(=O)N1CCN(Cc2ccccc2)CC1 | 23.7% | -33.2% | 8.6% | -28.8% | 50.1µM* | -7.7%
Cc1cc(OCC(=O)NCCO)ccc1Cl | 46.6% | 1.5% | 2.9% | -12.2%[57.1 µM] | -5.0%[59 µM] | -11.9%
CC(C)[C@@H](N)C(=O)N/N=C/c1ccc2nccnc2c1 | 33.1% | u | -22.3% | -6.5% | 5.62µM* | 5.0%
O=c1ccc2cc3c([nH]c4ccc(Br)cc43)oc-2c1O | x | 44.7µM* | 22.4µM* | x | u | x
CN1C(=O)/C(=C/c2cn(CC(=O)N3CCCCC3)c3ccccc23)NC1=S | 41.3% | -27.1% | -0.1% | -29.1% | 39.8µM* | -6.2%

Screening data: PubChem, National Center for Advancing Translational Sciences (NCATS)
